Test results reported in PubChem BioAssay (NCATS).
Values joined by “and” are separate entries in the source; they are usually repeats but may differ in a detail not shown here. Identical values can stand only once. Results filed as inconclusive are left out. Where a call stands in place of a potency, no number is given. Active and inactive are the calls of the source. Calls follow the shape of the full dose curve. Starred links: 1 amine or outer side, 2 acyl side, 3 side chain; linkers in the order of their positions; H or OH if unused. Positions of bridges follow the written chain, without caps; N, C: chain ends. Non-standard residues stand in square brackets, D forms with d. Residues, ends and D or L forms follow the SMILES beside them. ξ: configuration not given here. *: point of attachment. ΔAla(3-NHCONH2) = NC(=O)NC=C(N)C(=O)O; X1 = NC1=NCCC(C(N[*:1])C(=O)[*:2])N1; ξβ3hOrn = NCCCC(N)CC(=O)*; Dap = NC[CH](N)C(=O)O

Columns and labels:
[1] = Cytotoxicity counterscreen for inhibitors of SARS-CoV-2 cell entry (AID 1645845); conditions: cell viability (SARS-CoV-2 entry assay cells); series mostly up to 57.1 µM; also: nearly all actives have a fitted effect of over 50% in size
Procedure, shortened: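 Counterscreen run in the same HEK293-ACE2 line as the pseudotyped-particle entry assay, without particles. Viability after 48 h at 37 C was read as ATP luminescence, scaled between cell-containing and cell-free wells.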

[2] = Primary qHTS to identify inhibitors of SARS-CoV-2 cell entry (AID 1645846); conditions: SARS-CoV-2 pseudovirus cell entry assay, luminescence; activity change, negative = inhibition: at 57.1 µM (top of the series) unless noted; series mostly up to 57.1 µM; also: nearly all actives have a fitted effect of over 45% in size
Procedure, shortened: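 HEK293-ACE2 (Expi293F, stable hACE2), 1500 cells/well, o/n 37C; cpd 23 nL pin, 1 h; MLV-PP w/ SARS-CoV-2-S (Wuhan-Hu-1, Δ19 C-term); 48 h 37C; Bright-Glo luminescence; normalized vs S-PP and bald PP.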
Potency is read from the fitted curve at half-maximal effect.

Row | SMILES | Potency [1] | Potency [2] | activity change, negative = inhibition [2] | outcome [1]
1 | Nc1nnc(-c2cccc(Cl)c2Cl)c(N)n1 | inactive | inactive |  | 
2 | CC(=O)N[C@@H](CS)C(=O)O | inactive | inactive |  | 
3 | CO/N=C(\C(=O)N[C@@H]1C(=O)N2C(C(=O)O)=C(CSc3nc(=O)c(O)nn3C)CS[C@H]12)c1csc(N)n1 | inactive | inactive |  | 
4 | CN(N=O)C(=O)N[C@@H]1[C@@H](O)[C@H](O)[C@@H](CO)O[C@@H]1O | inactive |  | -3.87% and -2.3% | 
5 | O=C1CCC(N2C(=O)c3ccccc3C2=O)C(=O)N1 (configuration not stated) | inactive |  | -0.562% and -0.309% | 
6 | CC(C)(C)NC(=O)[C@H]1CC[C@H]2[C@@H]3CC[C@H]4NC(=O)C=C[C@]4(C)[C@H]3CC[C@]12C | inactive | inactive |  | 
7 | CCN1CCN(C(=O)N[C@@H](C(=O)N[C@@H]2C(=O)N3C(C(=O)O)=C(CSc4nnnn4C)CS[C@H]23)c2ccc(O)cc2)C(=O)C1=O | inactive | inactive |  | 
8 | CCN(C)C(=O)Oc1cccc([C@H](C)N(C)C)c1 | inactive | inactive |  | 
9 | CCCCOCCOCCOCc1cc2c(cc1CCC)OCO2 | inactive |  | -2.81% | 
10 | CCCN(CCC)S(=O)(=O)c1ccc(C(=O)O)cc1 | inactive |  | -14.9% | 
11 | Nc1cccc2c1CN(C1CCC(=O)NC1=O)C2=O (configuration not stated) | inactive | inactive |  | 
12 | CCOC(=O)[C@H](CCc1ccccc1)N[C@@H](C)C(=O)N1Cc2ccccc2C[C@H]1C(=O)O | inactive |  | 3.61% | 
13 | CCCN(CCC)CCc1cccc2c1CC(=O)N2 | inactive | inactive |  | 
14 | Cc1cc(C)cc(OCC2CNC(=O)O2)c1 (configuration not stated) | inactive | inactive |  | 
15 | O=c1[nH]cc(F)c(=O)[nH]1 | inactive | 11.2 µM (active) and 14.1 µM (active) |  | 
16 | NCCC(O)(P(=O)(O)O)P(=O)(O)O | inactive | inactive |  | 
17 | C1N2CN3CN1CN(C2)C3 | inactive | inactive |  | 
18 | Nc1nc(F)nc2c1ncn2[C@@H]1O[C@H](CO)[C@@H](O)[C@@H]1O | inactive |  | 3.89% and -17.8% | 
19 | Cc1ccccc1C(=O)Nc1ccc(C(=O)N2CCCC(O)c3cc(Cl)ccc32)c(C)c1 (configuration not stated) | inactive |  | -8.91% | 
20 | COc1cc(NCc2ccc3nc(N)nc(N)c3c2C)cc(OC)c1OC | 11.2 µM (active) and 1.12 µM (active) | 2.82 µM (active) |  | 
21 | CO[C@@H](C(=O)N1Cc2[nH]nc(NC(=O)c3ccc(N4CCN(C)CC4)cc3)c2C1)c1ccccc1 | inactive |  | -64.7% | 
22 | O=C1N=C(O)CN1/N=C/c1ccc(-c2ccc([N+](=O)[O-])cc2)o1 | inactive | inactive |  | 

Row | SMILES | Potency [1] | Potency [2] | activity change, negative = inhibition [2] | outcome [1]
23 | CC(C)c1c(C(=O)Nc2ccccc2)c(-c2ccccc2)c(-c2ccc(F)cc2)n1CC[C@@H](O)C[C@@H](O)CC(=O)O | inactive |  | -13% | 
24 | CCN(CC)CCNC(=O)c1cc(Cl)c(N)cc1OC | inactive | inactive |  | 
25 | Fc1ccc([C@@H]2CCNC[C@H]2COc2ccc3c(c2)OCO3)cc1 | inactive |  | -4.22% | 
26 | Cn1cnc2c(F)c(Nc3ccc(Br)cc3Cl)c(C(=O)NOCCO)cc21 | inactive |  | -32.9% | 
27 | COCCCC/C(=N\OCCN)c1ccc(C(F)(F)F)cc1 | inactive |  | 2.14% | 
28 | CC(C)(C(=O)O)c1ccc(C(O)CCCN2CCC(C(O)(c3ccccc3)c3ccccc3)CC2)cc1 (configuration not stated) | inactive | inactive |  | 
29 | N[C@@H](Cc1cc(I)c(Oc2cc(I)c(O)c(I)c2)c(I)c1)C(=O)O | inactive |  | -14.2% | 
30 | NS(=O)(=O)c1cc2c(cc1C(F)(F)F)NCNS2(=O)=O | inactive | inactive |  | 
31 | C[C@@H](c1ncncc1F)C(O)(Cn1cncn1)c1ccc(F)cc1F (some centres not stated) | inactive |  | -1.38% | 
32 | COc1ccc([C@@H]2Sc3ccccc3N(CCN(C)C)C(=O)[C@@H]2OC(C)=O)cc1 | inactive |  | -17.1% and -9.97% | 
33 | CC(=O)OCC(CCn1cnc2cnc(N)nc21)COC(C)=O | inactive |  | -14.3% and -5.75% | 
34 | c1cnc2cc3c(cc2n1)C1CNCC3C1 | inactive |  | -6.05% and -6% | 
35 | COc1ccc(OC)c(C(O)CNC(=O)CN)c1 (configuration not stated) | inactive |  | -24% | 
36 | Nc1[nH]c(=O)ncc1F | inactive |  | -21.9% and -13.2% | 
37 | NC[C@H](O)c1ccc(O)c(O)c1 | inactive |  | 4.91% and -20.6% | 
38 | Clc1ccc2c(c1)C(N1CCNCC1)=Nc1ccccc1O2 | inactive |  | -2.85% | 
39 | O=c1n(CCCN2CCN(c3cccc(Cl)c3)CC2)nc2ccccn12 | inactive |  | -23.8% | 
40 | NCCCC(N)CC(=O)NCC1NC(=O)C(CO)NC(=O)C(N)CNC(=O)C(C2CCN=C(N)N2)NC(=O)C(=CNC(N)=O)NC1=O (stereo not drawn) (H-[Dap]S[Dap](ξβ3hOrn)[ΔAla(3-NHCONH2)][X1]; lactam 1-C; configuration not given here) |  |  | 3.17% [at 0.702 µM] | inactive [at 0.702 µM]
41 | COc1ccccc1OCC(O)CN1CCN(CC(=O)Nc2c(C)cccc2C)CC1 (configuration not stated) | inactive |  | 4.5% and -8.51% | 
42 | Nc1cc(-c2ccncc2)c[nH]c1=O | inactive | inactive |  | 
43 | Cc1nc(-c2ccc(OCC(C)C)c(C#N)c2)sc1C(=O)O | inactive | inactive |  | 
44 | CCCCNC(=O)NS(=O)(=O)c1ccc(C)cc1 | inactive | inactive |  | 

Row | SMILES | Potency [1] | Potency [2] | activity change, negative = inhibition [2] | outcome [1]
45 | CC[N+](C)(C)c1cccc(O)c1 | inactive | inactive |  | 
46 | COc1cc(Cc2cnc(N)nc2N)cc(OC)c1OC | inactive | inactive |  | 
47 | Cc1cccc(Nc2ccccc2C(=O)O)c1C | inactive | inactive |  | 
48 | Cc1cnc(C(=O)NCCc2ccc(S(=O)(=O)NC(=O)NC3CCCCC3)cc2)cn1 | inactive |  | 3.67% | 
49 | CCC1C(=O)OCC1Cc1cncn1C (configuration not stated) | inactive |  | 2.21% | 
50 | CC(C)NCC(O)COc1ccc(CCOCC2CC2)cc1 (configuration not stated) | inactive |  | -14.6% and -1.57% | 
51 | CN(C)[C@@H]1C(=O)C(C(N)=O)=C(O)[C@@]2(O)C(=O)C3=C(O)c4c(O)ccc(Cl)c4[C@@H](O)[C@H]3C[C@@H]12 | inactive | inactive |  | 
52 | CNCC[C@@H](Oc1ccccc1C)c1ccccc1 | inactive |  | -15.9% | 
53 | OCCN1CCN(CCCN2c3ccccc3Sc3ccc(C(F)(F)F)cc32)CC1 | inactive | inactive |  | 
54 | COc1cc2c(cc1OC)C(=O)C(CC1CCN(Cc3ccccc3)CC1)C2 (configuration not stated) | inactive |  | -29.7% | 
55 | OC(Cn1cncn1)(Cn1cncn1)c1ccc(F)cc1F | inactive |  | -13.6% and -9.57% | 
56 | CCCCC1=NC2(CCCC2)C(=O)N1Cc1ccc(-c2ccccc2-c2nn[nH]n2)cc1 | inactive | inactive |  | 
57 | C[C@@H](O)[C@H]1C(=O)N2C(C(=O)O)=C(S[C@@H]3CN[C@H](CNS(N)(=O)=O)C3)[C@H](C)[C@H]12 | inactive |  | -25.7% | 
58 | CCC(C)n1ncn(-c2ccc(N3CCN(c4ccc(OC[C@H]5CO[C@](Cn6cncn6)(c6ccc(Cl)cc6Cl)O5)cc4)CC3)cc2)c1=O (some centres not stated) | inactive |  | -4.73% [at 27.1 µM] | 
59 | CC(C)Oc1ccc2c(=O)c(-c3ccccc3)coc2c1 | inactive | inactive |  | 
60 | Cc1ccsc1C(=CCCN1CCC[C@@H](C(=O)O)C1)c1sccc1C | inactive |  | -13.3% | 
61 | Cc1cn([C@H]2C=C[C@@H](CO)O2)c(=O)[nH]c1=O | inactive |  | -21.1% | 
62 | O=C1NC(c2ccccc2)(c2ccccc2)C(=O)N1COP(=O)(O)O | inactive |  | -4.89% | 
63 | CCOC(=O)Nc1ccc2c(c1)N(C(=O)CCN1CCOCC1)c1ccccc1S2 | inactive |  | -15.7% | 
64 | CC(C)Nc1cccnc1N1CCN(C(=O)c2cc3cc(NS(C)(=O)=O)ccc3[nH]2)CC1 | inactive | inactive |  | 
65 | CCCCCOC(=O)Nc1nc(=O)n([C@@H]2O[C@H](C)[C@@H](O)[C@H]2O)cc1F | inactive | inactive |  | 
66 | O=C1NC(=O)C(c2ccccc2)(c2ccccc2)N1 | inactive | inactive |  | 
